Compound activity: PubChem, National Center for Advancing Translational Sciences (NCATS)
Hits are enriched below; roughly 3.3% of the tested compounds scored in any of these assays.
AmpC inh no detg – AmpC beta-lactamase inhibition without detergent; 330,000 tested, 0.52% active; Potency, µM (series often up to 57.1 µM), for inactives: at the top dose activity change, negative = inhibition, most hits filed as inhibitors; P00811; AmpC nitrocefin hydrolysis, absorbance 480 nm, 0.0001% Triton;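 further: plate controls were no compound for no effect and no enzyme for full effect; nearly all actives have a fitted effect of over 20% in size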
Target sequence (P00811 whole entry, looked up): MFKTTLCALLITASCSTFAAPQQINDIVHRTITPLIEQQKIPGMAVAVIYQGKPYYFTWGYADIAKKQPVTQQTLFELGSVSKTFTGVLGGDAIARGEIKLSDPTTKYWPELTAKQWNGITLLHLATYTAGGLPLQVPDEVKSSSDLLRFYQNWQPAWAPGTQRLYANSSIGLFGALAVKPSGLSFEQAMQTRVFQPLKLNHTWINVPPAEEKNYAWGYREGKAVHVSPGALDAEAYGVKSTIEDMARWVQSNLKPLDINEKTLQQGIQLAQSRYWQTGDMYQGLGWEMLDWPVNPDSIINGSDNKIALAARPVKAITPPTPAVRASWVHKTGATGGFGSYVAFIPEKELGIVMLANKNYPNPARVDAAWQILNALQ
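AmpC (5.3 nM in the dispensed reagent) in 20 mM phosphate pH 7.0 with 0.01% (detergent screen) or 0.0001% Triton X-100 was preincubated with compounds for 15 min at room temperature. Nitrocefin was then added from an 800 uM solution, and hydrolysis was followed at 480 nm.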
AmpC detergent – blocks E. coli AmpC beta-lactamase in detergent assay; AmpC hydrolysis of nitrocefin, absorbance 480 nm, 0.01% Triton; Potency, µM (top dose mostly 114 µM), for the others: at the top dose activity change, negative = inhibition, hits mostly inhibitors; 370,000 tested, 0.041% active; AID 485294;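 further: 0% = no-compound wells and -100% = no-enzyme wells; nearly all actives have a fitted effect of over 25% in size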
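AmpC (5.3 nM in the dispensed reagent) in 20 mM phosphate pH 7.0 with 0.01% (detergent screen) or 0.0001% Triton X-100 was preincubated with compounds for 15 min at room temperature. Nitrocefin was then added from an 800 uM solution, and hydrolysis was followed at 480 nm.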
Sm TGR inh – S. mansoni TGR enzyme inhibition | Q962Y6 | purified TGR, DTNB reduction, TNB absorbance 405 nm | Potency, µM (titrated, usually from 114 µM), inactives show top-dose activity change, negative = inhibition, actives largely listed as inhibitors | 360,000 tested, 3% active; further: nearly all actives have a fitted effect of over 60% in size
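Kinetic colorimetric format: TGR-catalysed, NADPH-driven DTNB reduction monitored via TNB absorbance. Enzyme dispensed at 20 nM; compound exposure 15 min at room temperature before reaction start.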
* marks the source's active call; other numbers are inactive results; ? = inconclusive; . = no result shown. The call rests on the fitted dose curve; in most records, active means well fitted curve in the direction sought with a large enough effect; inconclusive means small, poorly fitted or top-dose-only effect, or another doubt; inactive means no such curve, though single readings can be large; an effect the other way counts as inactive or inconclusive. Unless noted, on the % scale 0 is the no-effect control and ±100 the full control effect; potency means the concentration at half of the fitted maximal effect.

SMILES	AmpC inh no detg	AmpC detergent	Sm TGR inh
O=C(CC(Nc1ccc(F)cc1)C(=O)O)c1ccccc1 (configuration not stated)	-20.2%	-13.1%	1.78µM*
O=C(COC(=O)CCc1c[nH]c2ccccc12)Nc1ccccc1	-21.5%	-1.5%	1.0%
COc1ccccc1NC(=O)CSc1sc2c(O)cc(=O)[nH]c2c1C#N	-38.7%	-1.1%	14.1µM*
COc1ccc2c(c1)OCC1=C2CCC2(C)C(=O)CC=C12 (configuration not stated)	-33.1%	-19.2%	20µM*
Cc1oc(S(=O)(=O)N2CCCCC2)cc1NC(=O)Nc1ccc(Cl)cc1	-41.7%	5.2%	35.5µM*
C=CC[C@@H](CC(=O)N[C@H](CO)Cc1ccccc1)C(=O)N[C@@H](COC(=O)[C@@H](CC=C)CC(=O)OC(C)(C)C)Cc1ccccc1	226.9%	.	.
COc1cc(NS(=O)(=O)c2ccc(NC(=S)NC(=O)c3ccco3)cc2)ncn1	-20.0%	-3.4%	39.8µM*
Cc1ccc(N(C)C(=O)c2sc3nc4n(c(=O)c3c2C)CCCC4)cc1C	.	2.4%	-15.3%
CC(C)c1ccccc1OCCNC(=S)NC(=O)c1cccnc1	15.9%	1.2%	-25.6%
CCOc1ccc2nc(-c3ccccc3)nc(SCC(=O)OC)c2c1	-5.9%	-17.1%	1.1%
CC1CCCCN1c1cc2c(cc1F)c(=O)c(S(=O)(=O)c1ccccc1)cn2Cc1ccccc1 (configuration not stated)	.	-11.9%	-0.7%
Cc1ccccc1NC(=O)Cc1nc(COC(=O)c2cccc(O)c2)cs1	-30.8%	4.7%	-2.5%
COc1ccccc1Nc1nc(N)nc(CN2CCOCC2)n1	-17.5%	?	?
S=c1[nH]nc(C2CCCCC2)n1/N=C/c1ccc(Br)s1	-29.3%	-0.4%	6.0%
CCC(=O)Nc1nc2n(n1)C(c1ccc(OC)cc1)C=C(c1ccccc1)N2 (configuration not stated)	1.8%	4.4%	4.47µM*
COC(=O)/C=C1/S/C(=N/NC(=O)c2ccccc2OC)NC1=O	-17.3%	-1.1%	?
O=C(Nc1ccccc1N1CCCCC1)c1ccc(-c2cccc(Cl)c2)o1	-55.8%	5.7%	-7.8%
CC(CNS(=O)(=O)c1ccc2c(c1)NC(=O)CCS2)c1ccccc1 (configuration not stated)	-18.6%	0.6%	-7.5%
CCc1ccc2c(CN(C)Cc3ccc(OC(F)F)c(OC)c3)cc(=O)oc2c1	7.6%	-5.2%	-13.2%
CCOC(=O)C1(Cc2ccccc2)CCCN(C(=O)c2ccc(-n3ccnc3)cc2)C1 (configuration not stated)	96.5%	-2.1%	4.5%
CC(NS(=O)(=O)c1ccccc1Cl)C1CC2CCC1C2 (configuration not stated)	-25.2%	4.5%	3.4%
Cn1nnc(NC(=O)/C=C/c2ccco2)n1	-31.1%	2.7%	8.91µM*
COc1cccc(N2CCN(CC(=O)Nc3ccccc3C(=O)NCCc3ccccc3)CC2)c1	1.5%	-7.1%	-15.4%
COc1cc(NS(=O)(=O)c2ccc(NC(=S)NC(=O)CC(C)C)cc2)nc(OC)n1	-38.8%	?	?
CCC1(c2ccccc2)NC(=S)N(c2cccc(C)c2C)N1 (configuration not stated)	-57.0%	-9.1%	-8.2%
SMILES	AmpC inh no detg	AmpC detergent	Sm TGR inh
CC(C)[C@H](NC(=O)[C@@H]1CSC2c3ccccc3C(=O)N21)C(=O)NCc1ccncc1 (some centres not stated)	2.2%	-2.3%	-11.5%
Cc1cc(=O)[nH]c(N/N=C/c2ccccc2Cl)n1	-10.6%	-0.2%	6.1%
O=C(Oc1ccc2c(=O)c(Oc3ccc4ccccc4c3)coc2c1)c1cccnc1	-38.8%	-9.6%	-19.4%
C/C(=N\NC(=O)c1ccoc1C)c1cccc2ccccc12	-8.9%	-2.8%	6.6%
COc1ccc(/C=N/OCC(=O)N=Nc2c(O)[nH]c3ccc(Br)cc23)cc1OC	3.16µM*	0.1%	-6.7%
Cc1cc(NS(=O)(=O)c2ccc(NC(=S)NC(=O)c3cccc(S(=O)(=O)N(C)C)c3)cc2)no1	-24.3%	?	35.5µM*
COc1ccc(C2N3CC4(C)CN2CC(C)(C3)C4O)cc1 (configuration not stated)	-10.2%	-4.9%	-0.7%
Cc1ccc2nsnc2c1NC(=O)Cc1ccc(Cl)cc1	-26.3%	0.6%	6.1%
COC(C[C@@H](O)CC(=O)[C@@H](C)OCc1ccccc1)OC	-0.2%	-1.0%	1.1%
Cc1oc(/C=N/NC(=O)CN(c2ccccc2Cl)S(C)(=O)=O)cc1Br	-16.8%	?	?
CCOC(=O)C1(C)NC(c2cccc(C)c2)C2C(=O)N(c3ccccc3)C(=O)C21 (configuration not stated)	20.3%	2.3%	2.2%
Cc1ccccc1NC(=O)Cc1nc(COC(=O)c2ccc(Cl)c(S(N)(=O)=O)c2)cs1	35.5µM*	-15.1%	-0.9%
COc1ccccc1Nc1nc(N)nc(CN2CCCCCC2)n1	-6.4%	-0.9%	31.6µM*
CC(=O)Nc1ccc(S(=O)(=O)Nc2ccc(=O)n(Cc3ccc(Cl)c(Cl)c3)c2)cc1	-23.5%	?	8.4%
O=C(COC(=O)CCc1c[nH]c(=O)[nH]1)Nc1ccccc1	-7.9%	-9.8%	39.8µM*
Cc1ccc(C(=O)OCC(=O)Nc2ccc3c(c2)OCO3)c(O)c1	-11.7%	?	0.4%
COc1ccc(CCCc2n[nH]c(=S)o2)cc1	-6.7%	2.5%	-0.1%
O=C(NC(=S)NNS(=O)(=O)c1ccccc1)c1ccccc1[N+](=O)[O-]	-32.7%	-4.2%	28.2µM*
COc1ccc(O)c(-c2cc(C(F)(F)C(F)F)nc(-c3ccccc3)n2)c1	-10.6%	0.1%	2.5%
Cc1ccc(NC(=O)COc2ccccc2C=O)cc1Cl	-23.5%	5.1%	10.8%
COc1ccc2oc(=O)c(C(=O)N3CCN(C(=O)c4ccco4)CC3)cc2c1	6.5%	4.1%	39.8µM*
Fc1ccc(-n2c(-c3ccco3)nc3nc4ccccc4nc32)cc1	-33.8%	-14.6%	0.0%
CCc1ccc(-c2nc(CS(=O)CC(=O)NCCN3CCCCCC3)c(C)o2)cc1 (configuration not stated)	146.6%	5.8%	?
COc1cc(OC)c(OC)cc1CN1CCc2nc(N3CCN(C)CC3)ncc2C1	.	7.5%	39.8µM*
O=C(CSc1nc(-c2ccco2)cc(C(F)(F)F)n1)N1CCN(c2ccc(Cl)cc2)CC1	5.1%	?	-14.4%
SMILES	AmpC inh no detg	AmpC detergent	Sm TGR inh
O=C(Nc1cccc2nsnc12)c1ccc(-c2cccc(Cl)c2)o1	-50.6%	?	6.31µM*
CO/C=C\C=C/c1nnn(-c2ccc(Cl)cc2)n1	11.2µM*	-4.9%	8.91µM*
CCOC(=O)/C(C#N)=C/C1=C(N2CCOCC2)CC(C)(C)OC1	-11.8%	-0.1%	28.2µM*
CCOC(=O)c1c(NC(=O)c2cc(=O)c3c(C)cc(C)cc3o2)sc2c1CCC2	.	10.0%	4.9%
Cc1ccccc1C(=O)Nc1cccc(-c2nc3cccnc3s2)c1	.	-5.8%	-14.1%
CC(=O)N1CC(=O)N=C1SCC(=O)Nc1nc(-c2ccccc2)c(-c2ccccc2)s1	10.1%	3.2%	-4.2%
CCOc1ccc(-c2nnc(-c3ccccc3)n2-c2ccccc2)cc1	5.62µM*	0.6%	-5.6%
O=[N+]([O-])c1ccc(C2NS(=O)(=O)N=C3CCCCCN32)cc1 (configuration not stated)	-9.5%	2.7%	6.6%
CC1=Nc2ccccc2/C1=C\c1nc(-c2ccccc2)oc1O	3.6%	?	?
